High-throughput results as filed in PubChem BioAssay.
Only some compounds are listed: those with a hit (about 19% of all), similar ones and a draw of the others.
TDP1 cell noCPT = qHTS for Inhibitors of human tyrosyl-DNA phosphodiesterase 1 (TDP1): qHTS in cells in absence of CPT | DT40 Tdp1-/- hTDP1 cells, no CPT, ATP luminescence, 48 h | Potency, µM (titrated, usually from 46.2 µM), for inactives: top-dose activity change, negative = growth inhibition, usual class: inhibitors | 420,000 compounds, 15% hits; further: nearly all actives have a fitted effect of over 55% in size
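A cellular qHTS used chicken DT40 cells lacking endogenous Tdp1 but carrying stably transfected human TDP1. Compounds were applied without camptothecin, and cell growth kinetics were judged by ATP-dependent luminescence after ≥48 hr.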
HT1080NT lethal = qHTS for induction of synthetic lethality in tumor cells producing 2HG: qHTS for the HT-1080-NT fibrosarcoma cell line. HT-1080-NT fibrosarcoma viability, CellTiter-Glo ATP luminescence, 48 h. AID 686970, 2013. 360,000 compounds, 1.6% hits. Potency, µM (highest dose often 46.1 µM), for inactives: at the top dose activity, negative = less viability, most hits filed as cytotoxic;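 further: NT is the 2HG producing partner of a matched IDH1 knockdown line; 0% = DMSO-treated cells and -100% = media-only wells without cells; nearly all actives have a fitted effect of over 55% in size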
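Toxicity toward the 2HG-producing NT line was scored as %Activity, normalised to DMSO and no-cell wells, from CellTiter-Glo luminescence after 48 hours' treatment.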
KB-3-1 cytotox = qHTS assay for MDR1-selective chemotherapeutics: Primary screen using the parental adenocarcinoma cell KB-3-1; KB-3-1 viability, CellTiter-Glo ATP luminescence, 72 h; Potency, µM (series often up to 46.1 µM), actives largely listed as cytotoxic; 400,000 compounds, 1.4% hits; further: nearly all actives have a fitted effect of over 60% in size
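Cells are dispensed, compounds pinned in, plates held at 37 °C for 72 h, then CellTiter-Glo is added and luminescence read after 10 minutes. Cell line: parental KB-3-1 in phenol-red-free DMEM, 10% FBS.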
HT1080 IDH1KD tx = qHTS for induction of synthetic lethality in tumor cells producing 2HG: qHTS for the HT-1080-IDH1KD cell line. Potency, µM (doses to about 46.1 µM), for inactives: at the highest dose activity, negative = toxicity, most hits filed as cytotoxic. AID 686971, 2013. HT-1080 IDH1 knockdown viability, ATP luminescence, 48 h. 360,000 compounds, 2% hits;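 further: 0% = DMSO wells and -100% = cell-free medium wells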
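CellTiter-Glo luminescence after 48 h compound exposure at 37 degrees C of IDH1-knockdown HT-1080 cells in 5% FBS RPMI. %Activity scaled between DMSO wells and cell-free media wells, with curves fitted and assigned curve classes.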
KB-V1 MDR tox = qHTS assay for MDR1-selective chemotherapeutics: Primary screen using the drug-selected MDR subline cells KB-V1; KB-V1 MDR cells viability, CellTiter-Glo, 72 h; Potency, µM (doses to about 46.1 µM), usual class: cytotoxic; 400,000 compounds, 3.4% hits; further: nearly all actives have a fitted effect of over 60% in size
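Cytotoxicity via CellTiter-Glo luminescence after 72 h compound exposure at 37 degrees C. Cells: drug-selected KB-V1 line, DMEM phenol-red free plus 10% FBS. Compounds tested at multiple concentrations; normalized data fitted to concentration-effect curves.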
TDP1 cell CPT = qHTS for Inhibitors of human tyrosyl-DNA phosphodiesterase 1 (TDP1): qHTS in cells in presence of CPT; chicken DT40 Tdp1-/-;hTDP1 cells + 20 nM CPT, ATP luminescence, 48 h; AID 686979, 2013; 420,000 compounds, 12% hits; Potency, µM (doses to about 46.2 µM), inactives show top-dose activity change, negative = growth inhibition, usual class: inhibitors; further: nearly all actives have a fitted effect of over 55% in size
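Chicken DT40 Tdp1-/- cells stably complemented with human TDP1 were seeded at 400 cells/well in medium containing 20 nM camptothecin, exposed to pin-transferred compounds, and grown at 37 °C for at least 48 hr. Viability was read as ATP luminescence.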
* = called active by the depositor; i = inactive; ? = inconclusive; nt = not tested or not shown; ! = not active in a repeat. The call rests on the fitted dose curve; in most records, active means well fitted curve in the direction sought with a large enough effect; inconclusive means small, poorly fitted or top-dose-only effect, or another doubt; inactive means no such curve, though single readings can be large; an effect the other way counts as inactive or inconclusive. Unless noted, on the % scale 0 is the no-effect control and ±100 the full control effect; potency means the concentration at half of the fitted maximal effect.

SMILES	TDP1 cell noCPT	HT1080NT lethal	KB-3-1 cytotox	HT1080 IDH1KD tx	KB-V1 MDR tox	TDP1 cell CPT
CC(C)c1ccc(NC(=S)NCCc2c[nH]c3ccccc23)cc1	26µM*	-26%	?	?	?	?
CC(C)(C)C#CCn1c(/C=[N+](\[O-])C2CCCCC2)nc2ccccc21	18µM*	0%	i	-6%	i	12µM*
CCCOc1cc(CN2CCCCC2)cc(C(C)=O)c1	5%	9%	i	9%	i	13%
Cc1ccc(S(=O)(=O)N(CC(=O)Nc2ccc(C)cc2C)C(=O)N2CCN(C)CC2)cc1	-11%	7%	i	10%	?	-12%
Cc1nn(-c2ccccc2)c2c1N(CC(=O)N1CCN(c3ccc(Cl)cc3)CC1)C(=O)CS2	?	nt	i	nt	i	?
COC(=O)c1sccc1S(=O)(=O)N1CCN(c2ccc(C)cc2C)CC1	23µM*	nt	i	nt	i	?
COc1ccc(C2=NN(C(=S)Nc3ccccc3)C(c3ccccc3)C2)cc1 (stereo not given)	18µM*	15%	i	10%	i	?
Cc1cc(C)c2c(SC(C)C)nc(N)nc2n1	18µM*	3%	i	-5%	i	?
O=C(NCC(=O)N1CCN(Cc2ccccc2)CC1)c1cc(Cl)cc([N+](=O)[O-])c1	?	-20%	23µM*	?	?	16µM*
CN1C(=O)c2cccc(NCCCCCCN3C(=O)c4ccccc4C3=O)c2C1=O	9.2µM*	-5%	i	-1%	i	21µM*
O=C(CCCn1c(SCC(=O)c2ccc(Cl)cc2)nc2ccccc2c1=O)NCc1ccco1	?	?	i	-23%	i	-23%
COc1ccc(C2NC(C(=O)O)CS2)cc1COCC(F)(F)F (stereo not given)	-1%	3%	i	-2%	?	3%
Cc1ccc2oc(C(=O)Nc3c(C(=O)Nc4cccc(Cl)c4)oc4ccccc34)cc(=O)c2c1	-10%	nt	?	nt	i	-8%
CCn1cc(/C=C/c2cc[n+](C)cc2)c2ccccc21	1µM*	?	i	?	i	0.33µM*
CC(=O)Nc1ccc(S(=O)(=O)Nc2nc3ccccc3s2)cc1	-8%	-21%	i	-2%	i	-17%
Cc1cccc2sc(N(CCCN(C)C)C(=O)c3ccc(Cl)s3)nc12	?	-18%	i	?	i	23µM*!
CC(=O)c1ccc(NC2=C(N3CCOCC3)C(=O)c3ccccc3C2=O)cc1	21µM*	?	i	?	26µM*	23µM*
CCOC(=O)C1=CCN(S(=O)(=O)c2ccccc2Br)C1c1ccc(Cl)c(Cl)c1 (stereo not given)	18µM*	?	?	?	?	?
O=C(Cc1ccc(Br)cc1)N/N=C/c1cccnc1	-5%	-3%	i	1%	i	-19%
COC1=C2C[C@H](C)C[C@H](OC)[C@@H](O)[C@@H](C)C=C(C)[C@H](OC(N)=O)[C@@H](OC)C=CC=C(C)C(=O)NC(=CC1=O)C2=O	0.025µM*	nt	?	nt	i	0.079µM*
CCCN(CCC)C(=O)Cn1c(=O)n(-c2ccc(CC)cc2)c(=O)c2ccc(C(=O)NCCc3ccccc3)cc21	7.3µM*	nt	i	nt	?	12µM*
CN(C)S(=O)(=O)c1ccc(C(=O)Nc2nnc(-c3cccs3)o2)cc1	23µM*	-29%	i	?	?	13µM*
Cc1cc(C)n2nc(SCC(=O)Nc3ccc(O)cc3)nc2n1	-4%	-2%	i	-12%	i	2%
CN1c2ccc(Cl)cc2-c2nc(SCC(=O)NCc3ccccc3)ncc2S1(=O)=O	?	nt	i	nt	i	?
COc1cccc(NC(=O)c2sc3ncn(CC(=O)N4CCN(c5ccccn5)CC4)c(=O)c3c2C)c1	?	-3%	i	-6%	?	18µM*
SMILES	TDP1 cell noCPT	HT1080NT lethal	KB-3-1 cytotox	HT1080 IDH1KD tx	KB-V1 MDR tox	TDP1 cell CPT
COc1cc(C)cc2oc(=O)c(CC(=O)N3CCN(C(=O)C4COc5ccccc5O4)CC3)c(C)c12 (stereo not given)	?	-2%	i	2%	i	?
CCn1c(SCC(=O)O)nnc1C1CCCCC1	-1%	-3%	i	-3%	i	-2%
C[C@@H]1COc2cccc(N3CCC[C@H]3CO)c2S(=O)(=O)N1	-28%	19%	i	17%	?	-1%
Cc1nc(-c2cccc(S(=O)(=O)N3CCC(C)CC3)c2)cs1	?	-3%	i	-2%	i	?
COc1ccccc1-n1c2nc3ccccc3nc2c2c(=O)n(-c3cc(C)cc(C)c3)cnc21	?	6%	i	-1%	?	3.7µM*
Cc1cccc(N2C(=O)CN(Cc3ccccc3)C2=S)c1	-26%	-1%	i	-13%	i	4%
CC(=O)c1ccccc1OCCCN1CCCCC1	-19%	0%	i	0%	i	-3%
COc1cccc(NC(=O)c2oc3ccccc3c2NC(=O)c2ccccc2C)c1	?	nt	i	nt	i	10µM*
Clc1ccc(OCc2nnc3n2N=C(c2ccc4c(c2)OCCO4)CS3)c(Cl)c1	12µM*	10µM*	?	8.9µM*	?	9.2µM*
Cc1cccc(C)c1N1C(=O)c2ccccc2NC(=O)C1C(=O)Nc1ccc2c(c1)OCCO2 (stereo not given)	-20%	16%	i	19%	i	-7%
Cc1ccc(-c2nnc(SCc3ccccc3)o2)cc1	-20%	nt	nt	nt	nt	-16%
O=C(NCC(=O)N1CCN(Cc2ccccc2)CC1)c1ccc(Cl)cc1	?	17%	?	-4%	i	?
CC1CCN(CCOCCOc2ccc(Br)cc2Cl)CC1	21µM*	-24%	?	-29%	23µM*	18µM*
CCCCNC(=O)c1cn(C)c2ccc(S(=O)(=O)N3CCCC3)cc2c1=O	2%	1%	i	13%	i	0%
CCNc1nc2c(c(=O)n(C)c(=O)n2C)n1Cc1ccc(Cl)cc1	6.5µM*	0%	i	-11%	i	3.7µM*
Cc1cc(/C=C2/SC(=S)N(c3cccc(C(F)(F)F)c3)C2=O)c(C)n1-c1cccnc1	0.73µM*	?	?	?	i	0.73µM*
Cc1cc(F)ccc1NC(=O)CCSc1nc(-c2ccco2)cc(C(F)(F)F)n1	-24%	nt	i	nt	i	-24%
